Experimental findings from paper PMC7819943, “Rice protein-binding microarrays: a tool to detect cis-acting elements near promoter regions in rice” are described below.

Over roughly 39,000 sequences, “fluorescence intensity (a.u.)” has its median near 4,300; the highest 2% begin near 39,000. Only a selection was taken, and the highest values are over-represented in it overall.

For the assay, the target named is T1, OsSMF1 (Oryza sativa, UniProt Q6ZLB0 1-436).
T1 sequence: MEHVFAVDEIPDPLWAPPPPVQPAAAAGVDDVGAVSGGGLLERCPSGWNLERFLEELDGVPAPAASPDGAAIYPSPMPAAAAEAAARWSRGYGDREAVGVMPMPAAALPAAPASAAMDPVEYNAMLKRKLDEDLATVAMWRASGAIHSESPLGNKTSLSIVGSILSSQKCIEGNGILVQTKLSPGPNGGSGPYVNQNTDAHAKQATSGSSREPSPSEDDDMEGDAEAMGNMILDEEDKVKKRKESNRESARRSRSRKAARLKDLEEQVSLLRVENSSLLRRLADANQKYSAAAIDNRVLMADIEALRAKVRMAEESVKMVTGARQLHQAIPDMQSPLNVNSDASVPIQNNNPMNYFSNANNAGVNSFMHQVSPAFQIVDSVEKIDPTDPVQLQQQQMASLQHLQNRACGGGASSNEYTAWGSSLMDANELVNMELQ
Nature of the assay: protein-binding microarray (RPBM); PBS, 2% BSA, 51.3 ng/ul salmon testes DNA, 50 uM zinc acetate, 200 nM TF, 25 C, 1 h; high values mean tight binding. Conditions: protein: recombinant; tags: N-terminal polyhistidine and DsRed monomer fusion (pET32a); chain copies: 2; label: CyDye5-dUTP incorporated in the synthesized complementary strand; 3' TTTTT single-stranded linker to array surface; dsDNA, one strand shown. In short, it runs like this:
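Transcription factors were made in E. coli BL21-CodonPlus as N-terminal fusions to a polyhistidine tag and DsRed, then purified on Ni–NTA. After primer extension with Cy5-dUTP and blocking with 2% BSA, a custom Agilent array was exposed for 1 h at 25 °C to 200 nM protein in PBS, 2% BSA, salmon testes DNA and 50 µM zinc acetate. Washed arrays were scanned on an Axon 4000B, and the binding signal is per-feature fluorescence intensity in arbitrary units.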
Take “TGTTTTCTAATATTTACAATCAGATCCCTTGAGTGAGTCACGGAGTCACCTAGTGCAG”: the binding signal was 4150 fluorescence intensity (a.u.).

Turning to “CAGGATGCCACGTCAGCGCCCTCTATCTCTTTCCCCTCCTCGGAGTCACCTAGTGCAG”, the binding signal was 51300 fluorescence intensity (a.u.).

On to “GAATGAAAACTCAGGGGTAAGTAGGAGATGACGCAAAGTTCGGAGTCACCTAGTGCAG”, for which the binding signal was 3580 fluorescence intensity (a.u.).

For the sequence “TCCATTTTGGACCGCTGACGAGGACGATAGGAGCGTGAGTCGGAGTCACCTAGTGCAG”, the binding signal is 4710 fluorescence intensity (a.u.).

Regarding “CCAGATATCTTTTACTAAAGGATGGAAATGAGGCGTAATTCGGAGTCACCTAGTGCAG”, the binding signal is 29100 fluorescence intensity (a.u.).

Regarding “AGTCTCAGATCTACTTGCGGCGGCGAAGGCTCGGGAGGGGCGGAGTCACCTAGTGCAG”, the binding signal is 3530 fluorescence intensity (a.u.).

With “TGTATAATACATGCCCACGCATTCGCGCGGGCTACCCTCCCGGAGTCACCTAGTGCAG”, the binding signal is 3530 fluorescence intensity (a.u.).

On to “CCCCACCGACGGCGTGCAAAGCGGCCACCCAGCTCGACGCCGGAGTCACCTAGTGCAG”, for which the binding signal was 8120 fluorescence intensity (a.u.).

Regarding “TCGTCGCACGACCAGACCAGCAGCACCAACTCCCTTTCTGCGGAGTCACCTAGTGCAG”, the binding signal was 3160 fluorescence intensity (a.u.).

Regarding “CCTCAGGCCGCCTCTCGTGCTGTACACGTAGGATAGCTACCGGAGTCACCTAGTGCAG”, the binding signal is 46200 fluorescence intensity (a.u.).

For the sequence “TCTTTAGTCCCGGTTCCTATTTAAACCGGGATTATTGTGGCGGAGTCACCTAGTGCAG”, the binding signal was 47900 fluorescence intensity (a.u.).

Take “ATGACGTGACATTGACGTGGCGCTTACGTGGCAATTCGACCGGAGTCACCTAGTGCAG”: the binding signal is 25600 fluorescence intensity (a.u.).

In the case of “AATGTAAGTCATTCTAGCATTTCTCATTAACATCAATATGCGGAGTCACCTAGTGCAG”, the binding signal is 3240 fluorescence intensity (a.u.).

Turning to “TCAAATTGAAAGTTTCCAAAATTTTCAAATCTGGACTTGACGGAGTCACCTAGTGCAG”, the binding signal is 43500 fluorescence intensity (a.u.).

On to “GCGTGGTGCGTATCGTGCTCATCGCATCGGCCTCCGTATACGGAGTCACCTAGTGCAG”, for which the binding signal is 40000 fluorescence intensity (a.u.).

Turning to “CAGCCATCCATCCCACCCACACGTCACCACCCGCGCATCCCGGAGTCACCTAGTGCAG”, the binding signal was 20500 fluorescence intensity (a.u.).

For “GCTGAGCAGGAGAGGGGCGCCGATCTCCATCCGGCGAGCACGGAGTCACCTAGTGCAG”, the binding signal is 5450 fluorescence intensity (a.u.).

On to “GTGTAGTTGGAGCGCGCGGTGGAAGATGAACAAGCTCAGCCGGAGTCACCTAGTGCAG”, for which the binding signal is 41200 fluorescence intensity (a.u.).

Turning to “CACACTGAGTCAGCTGCCACGTCGGATAAAACCGGAGTCACGGAGTCACCTAGTGCAG”, the binding signal was 10500 fluorescence intensity (a.u.).

“AATGTTTGGGTTCGAATTTAGTGGGTGGGTTTGGAGTTTGCGGAGTCACCTAGTGCAG”: the binding signal was 4670 fluorescence intensity (a.u.).

As for “TCCATACATTATTGACGTAATCATAAATATACATCCATGTCGGAGTCACCTAGTGCAG”, the binding signal is 3360 fluorescence intensity (a.u.).

As for “TCCACCACACGTGTCTATATCGCTTCCTTCCATTCCATCACGGAGTCACCTAGTGCAG”, the binding signal was 7170 fluorescence intensity (a.u.).

With “TCTCTTTCTTTATTTCTTTAAAATATATTTATAGTTGTCTCGGAGTCACCTAGTGCAG”, the binding signal was 3490 fluorescence intensity (a.u.).

“CGACGCCGCCGAGATCGCCGTCACCCGAATCCTGCGACGCCGGAGTCACCTAGTGCAG”: the binding signal is 3580 fluorescence intensity (a.u.).

With “ATAAAATTTTATGATATATAGATAATAATTTTACTTGCAACGGAGTCACCTAGTGCAG”, the binding signal was 4550 fluorescence intensity (a.u.).

In the case of “TAAAGCTTTTATGAATGAATAGCCTCGCTGGCAAGTGGGCCGGAGTCACCTAGTGCAG”, the binding signal was 3560 fluorescence intensity (a.u.).

Consider “AGAAAATGTGGAATGACGCAAATGCCCTTCTGCCTCCTCGCGGAGTCACCTAGTGCAG”, for which the binding signal is 5440 fluorescence intensity (a.u.).

Regarding “CTCCTCTCCTCTCTTCTCCACATCCACAAGAAATTTCGTACGGAGTCACCTAGTGCAG”, the binding signal was 3630 fluorescence intensity (a.u.).

On to “CTATATTTTACTATAAGCTTAATCAAACTTCAAAATATTTCGGAGTCACCTAGTGCAG”, for which the binding signal was 14400 fluorescence intensity (a.u.).

On to “AATGAAATTAAACACACCCAACAAAATAAAAGACCAAACCCGGAGTCACCTAGTGCAG”, for which the binding signal is 3140 fluorescence intensity (a.u.).

With “CATATTCTGATATTCCCATCCACGTCAGCATTTCCCCACCCGGAGTCACCTAGTGCAG”, the binding signal was 41000 fluorescence intensity (a.u.).

As for “AAAATTTAATACGACGAATGTTCAAACGGTGCAAGCAAAACGGAGTCACCTAGTGCAG”, the binding signal was 45000 fluorescence intensity (a.u.).

As for “ACCGGGTCGCGCGCGTCGTTGAAACGTCACACCTAGCTAACGGAGTCACCTAGTGCAG”, the binding signal was 4280 fluorescence intensity (a.u.).

For “CAGCTACCTCAGCGCCAACCGGACTGGCGCTGAGGTGGGACGGAGTCACCTAGTGCAG”, the binding signal is 39200 fluorescence intensity (a.u.).

On to “GGCTAGCGTACAGGTTAAAACGTGTCGGAATCGTCAGCGCCGGAGTCACCTAGTGCAG”, for which the binding signal was 4110 fluorescence intensity (a.u.).

In the case of “CTGCCCAACAAAGTCCAGAAACTTCACGACATTCAATTGCCGGAGTCACCTAGTGCAG”, the binding signal was 22600 fluorescence intensity (a.u.).

In the case of “CTGACAGCTTTTAGTTCACAAATATCAGTAAGATTTCCCTCGGAGTCACCTAGTGCAG”, the binding signal was 43200 fluorescence intensity (a.u.).

Regarding “CGTACGGATATGCCCACGTGGCGAAGTCCCACGACGCCACCGGAGTCACCTAGTGCAG”, the binding signal was 9930 fluorescence intensity (a.u.).

As for “TTGGACAAATCATTTGGCAAAATTTCAAAGTTTTGAATCTCGGAGTCACCTAGTGCAG”, the binding signal was 28600 fluorescence intensity (a.u.).

For the sequence “TTATATCGTTTTAATTTCAATTAAACTTTCAATTTTAGTGCGGAGTCACCTAGTGCAG”, the binding signal is 48400 fluorescence intensity (a.u.).

Consider “ACCTCTGGTAGCAGCAGCAGCTCGCACGCAGCTCATCGTGCGGAGTCACCTAGTGCAG”, for which the binding signal was 40700 fluorescence intensity (a.u.).

Take “GCAAACAAAATATACCTGCCAAGTCAACTTCACGGCCGGACGGAGTCACCTAGTGCAG”: the binding signal was 4280 fluorescence intensity (a.u.).

As to “GCGAGCGGCCAACTGGGAAGGCGGTGGTGAGGACATCGTGCGGAGTCACCTAGTGCAG”, the binding signal was 5400 fluorescence intensity (a.u.).

Take “GTAATTACAGCTCATGATTTTCTCTCTCTCTCTCTCTCTACGGAGTCACCTAGTGCAG”: the binding signal is 19500 fluorescence intensity (a.u.).

Take “GTCCAGCCTCCTCCTCCGCTGACCTCCTCGCGGTCTTCTCCGGAGTCACCTAGTGCAG”: the binding signal was 4520 fluorescence intensity (a.u.).

In the case of “GTCAGTCACCGCCCTGTGGGGCCCACCCACCCGCGCCGTCCGGAGTCACCTAGTGCAG”, the binding signal was 9640 fluorescence intensity (a.u.).

Consider “GATGCACCACTGCTGCGTCGCACGTTCCACCCCATTCCACCGGAGTCACCTAGTGCAG”, for which the binding signal is 3520 fluorescence intensity (a.u.).

In the case of “GCCGGCGTCGCCGTCGGGGATGCACCTCGGCGCGTCCGTCCGGAGTCACCTAGTGCAG”, the binding signal is 3550 fluorescence intensity (a.u.).

“CTCTAAATTTGTGCAGATGTGTCACCTAGATCCCTGAACTCGGAGTCACCTAGTGCAG”: the binding signal is 4340 fluorescence intensity (a.u.).

Regarding “GCTATATTAAACATTTGCTAATGACAAATTAATTAGCTTACGGAGTCACCTAGTGCAG”, the binding signal is 14700 fluorescence intensity (a.u.).

On to “ATTAAGCACTACGTCAGATATGATTGGCCATCATTGCATTCGGAGTCACCTAGTGCAG”, for which the binding signal was 3150 fluorescence intensity (a.u.).

As to “ACTTTTCCGTCACATCGTTTTAATTTCTTTAAACTTTTAACGGAGTCACCTAGTGCAG”, the binding signal is 4680 fluorescence intensity (a.u.).

“TCCACCACCGCCTGCCTCCATCCACCTCCACTGCAACCTCCGGAGTCACCTAGTGCAG”: the binding signal is 3670 fluorescence intensity (a.u.).

As for “GCAGTGGCTAAGCTTAAGCTCAGGTATGATGACTCGTTGGCGGAGTCACCTAGTGCAG”, the binding signal was 3610 fluorescence intensity (a.u.).

For the sequence “TTGGCCACCTCCACCTCACTCGCATGAAGGCTAAGTGAGCCGGAGTCACCTAGTGCAG”, the binding signal is 4160 fluorescence intensity (a.u.).

In the case of “GCTTCCCGCACGACACCTGTCCACACAAATCTTAGAGCAACGGAGTCACCTAGTGCAG”, the binding signal is 41400 fluorescence intensity (a.u.).

Take “CGTGCCGACGCGTGCCTCGCCAACGTGTCGCAACGCCTCACGGAGTCACCTAGTGCAG”: the binding signal was 8980 fluorescence intensity (a.u.).

Take “CGTATCTCATCTTTTCGTTTATACTTATACTTATCAGTCACGGAGTCACCTAGTGCAG”: the binding signal is 3230 fluorescence intensity (a.u.).

For “TTCTCAGCCAATCCCCAGCTCACACGTGCCAACTCTTCCACGGAGTCACCTAGTGCAG”, the binding signal was 7630 fluorescence intensity (a.u.).

For the sequence “GTGGAAAAGCCAAAGGCAAAGGCAAACCACGCGTCTCTCTCGGAGTCACCTAGTGCAG”, the binding signal is 17400 fluorescence intensity (a.u.).

Turning to “GCTTAATAAATTCGTCTCGCGGTTTAATGTTGGATTCTGTCGGAGTCACCTAGTGCAG”, the binding signal was 3670 fluorescence intensity (a.u.).
